High-throughput results (PubChem)
APE1 inh: qHTS Assay for Inhibitors of the Human Apurinic/apyrimidinic Endonuclease 1 (APE1); recombinant APE1, TAMRA/BHQ-2 abasic DNA cleavage fluorescence; DNA repair nuclease/redox regulator APEX1 (Homo sapiens), P27695; hit rate 0.35% among 350,000; Potency, µM (titrated, usually from 65.8 µM), actives largely listed as inhibitors; note: nearly all actives have a fitted effect of over 55% in size
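Step 1: APE1 (0.75 nM) with compound, 15 min RT. Step 2: add 50 nM fluorophore/quencher THF duplex. Step 3: three fluorescence reads 60 s apart (525/598 nm); read 3 minus read 1 = reaction progress.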
RECQ1 helicase: qHTS Assay for Inhibitors of RecQ-Like Dna Helicase 1 (RECQ1); hit rate 0.54% among 240,000; ATP-dependent DNA helicase Q1 (Homo sapiens), P46063; AID 2549, 2010; RECQ1 DNA unwinding, red fluorescence kinetic read; Potency, µM (titrated, usually from 57.3 µM), actives largely listed as inhibitors; note: nearly all actives have a fitted effect of over 30% in size
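RECQ1T1 50 nM; forked duplex (20 bp + 30-nt ss tails) 200 nM, ATP 2 mM final; pH 8.0, 2 mM MgCl2, 2.5 ug/ml poly(dI-dC); 15 min compound preincubation; discontinuous kinetic read over 2 h at RT.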
FEN1 inh: qHTS Assay for the Inhibitors of Human Flap endonuclease 1 (FEN1). P39748. hit rate 0.35% among 390,000. Potency, µM (titrated, usually from 114 µM), actives largely listed as inhibitors. Recombinant FEN1 flap cleavage, fluorescence, 15 min; note: nearly all actives have a fitted effect of over 65% in size
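Concentration–response screening of FEN1 (10 nM): 15 min compound preincubation at room temperature, reaction started with 50 nM substrate and read at 0 and 15 min. Corrected, normalized data were fitted by a four-parameter Hill equation.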
L3MBTL1 block: qHTS Assay for the Inhibitors of L3MBTL1; hit rate 0.66% among 230,000; AlphaScreen L3MBTL1–H3K9me1 peptide binding; Lethal(3)malignant brain tumor-like protein 1 (Homo sapiens), Q9Y468; Potency, µM (titrated, usually from 57.1 µM), usual class: inhibitors; note: nearly all actives have a fitted effect of over 60% in size
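Read-out is AlphaScreen signal from streptavidin donor and nickel chelate acceptor beads (10 ug/mL final each) bridging L3MBTL1 (50 nM) and biotinylated K9-monomethylated H3(1-15) peptide (75 nM), after 30 min compound exposure at room temperature.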
BLM helicase inh-1: qHTS Assay for Inhibitors of Bloom's syndrome helicase (BLM); recombinant BLM DNA unwinding, fluorescence dequenching; AID 2528, 2010; hit rate 0.2% among 350,000; RecQ-like DNA helicase BLM (Homo sapiens), P54132; Potency, µM (titrated, usually from 56.1 µM), most hits filed as inhibitors; note: nearly all actives have a fitted effect of over 35% in size
WRN helicase inh-1: qHTS for Inhibitors of WRN Helicase. WRN helicase unwinding, fluorescent forked duplex, kinetic. Potency, µM (doses to about 114 µM), actives largely listed as inhibitors. hit rate 0.46% among 360,000; note: nearly all actives have a fitted effect of over 55% in size
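Fluorescence dequenching readout, ex 525 nm/em 598 nm, kinetic mode: forked duplex DNA (100 nM final) with adjacent fluorophore and quencher unwound by WRN (20 nM final) with 2 mM ATP. Compound preincubation 15 min, room temperature.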
WRN helicase inh-2: qHTS for Inhibitors of WRN Helicase: Confirmatory Assay for Cherry-picked Compounds | AID 720497, 2013 | Potency, µM (titrated, usually from 57.1 µM), hits mostly inhibitors | shares compounds with WRN helicase inh-1 | WRN helicase DNA unwinding, fluorescence kinetic | hit rate 63% among 610; note: nearly all actives have a fitted effect of over 65% in size
TO DNA binding: qHTS for Inhibitors of WRN Helicase: Thiazole Orange DNA Binding Counterscreen; shares compounds with WRN helicase inh-1; thiazole orange DNA binding displacement, fluorescence; Potency, µM (titrated, usually from 57.1 µM), most hits filed as inhibitors; hit rate 10% among 610; AID 720499, 2013;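 note: drop in dye fluorescence marks compound binding to DNA; nearly all actives have a fitted effect of over 60% in size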
BLM helicase inh-2: qHTS for Inhibitors of WRN Helicase: BLM Helicase Counterscreen for WRN Inhibitors | shares compounds with WRN helicase inh-1 | Recombinant BLM helicase DNA unwinding, red fluorescence | Potency, µM (top dose mostly 57.1 µM), usual class: inhibitors | hit rate 60% among 610 | AID 720503, 2013; note: nearly all actives have a fitted effect of over 60% in size
A number is an active result; n = inactive; u = inconclusive; x = no result shown; [ ] = dose if it differs, or a comment. This is a sample that favours compounds with a hit; in the whole collection about 1% have one here. Calls come from the whole dose curve; as a rule, active = well fitted curve in the direction sought with a large enough effect; inconclusive = small, poorly fitted or top-dose-only effect, or another doubt; inactive = no such curve, though single readings can be large; an effect the other way counts as inactive or inconclusive.

SMILES | APE1 inh | RECQ1 helicase | FEN1 inh | L3MBTL1 block | BLM helicase inh-1 | WRN helicase inh-1 | WRN helicase inh-2 | TO DNA binding | BLM helicase inh-2
CC(C)(C)OC(=O)C(Br)CCBr (stereo not given) | n | n | x | x | n | x | x | x | x
CC(Cc1ccc(O)cc1)NCC(O)c1ccc(O)c(O)c1 (stereo not given) | x | x | x | x | x | 25µM | 14µM | n | 6.1µM
N#Cc1c(-c2csc(-c3no[n+]([O-])c3C#N)c2)no[n+]1[O-] | x | x | x | x | x | x | u | n | u
CON(C)C(=O)Nc1ccc(Br)cc1 | n | n | x | x | n | x | x | x | x
O=C1C(=Cc2cn(-c3ccccc3)nc2-c2ccc(OCc3ccc(Cl)cc3)cc2)SC(=S)N1CCS(=O)(=O)O | x | x | x | x | x | 14µM | 11µM | u | 3.8µM
COCCCn1c(N)c(C(=O)Nc2ccccc2)c2nc3ccccc3nc21 | n | n | n | n | n | n | x | x | x
C=CCc1cc(C=C2C(=O)N(C)C(=O)N(C)C2=O)cc(OCC)c1OCc1ccccc1 | u | n | n | n | n | 45µM | n | n | u
CC12C=CC(=O)C=C1CCC1C2=CCC2(C)C1CC[C@@H]2C(=O)CN1CCN(c2cc(N3CCCC3)nc(N3CCCC3)n2)CC1 (stereo not given in full) | n | n | x | x | n | x | x | x | x
O=C1NC(=O)C(=Cc2ccccc2[N+](=O)[O-])C(=O)N1 | x | x | n | x | x | 40µM | n | n | n
O=C1NC(=S)NC(=O)C1=Cc1cccc2cc3ccccc3cc12 | n | n | u | n | n | u | u | n | u
O=C(O)Cn1cc(/C=C2\C(=O)NC(=O)N(c3ccc(Br)cc3)C2=O)c2ccccc21 | n | x | u | x | n | u | n | n | 17µM
CCc1ccccc1NC(=O)Nc1cc(C(=O)NCc2ccc(C(C)C)cc2)ccc1N1CCCC1 | x | x | n | x | n | x | x | x | x
Cc1ccc(N2C(=O)NC(=O)/C(=C\c3cn(CC(=O)O)c4ccccc34)C2=O)cc1 | n | x | n | n | n | n[11.6 µM] | x | x | x
Cc1cc(/C=C2\C(=O)NC(=S)N(C)C2=O)c(C)n1C1CCCCC1 | n | n | n | n | n | n | x | x | x
O=C(CCl)c1ccc(Oc2ccc(C(=O)CCl)cc2)cc1 | x | x | x | x | n | x | x | x | x
COc1ccc(C(=O)CC(c2ccc(OC)c(OC)c2)c2c(O)c3ccccc3oc2=O)cc1OC (stereo not given) | x | x | x | x | x | n | x | x | x
CN1C(=O)/C(=C\c2ccc(Br)s2)C(=O)NC1=S | n | x | u | n | n | 18µM | u | n | u
Cc1c(O)c(O)cc2c1CC=C1[C@]3(C)CC[C@]4(C)CC[C@@](C)(C(=O)O)CC4[C@]3(C)CC[C@]12C (stereo not given in full) | n | n | x | x | n | x | x | x | x
N/C(=N\N=C/c1ccc(-c2ccc(O)c(C(=O)O)c2)o1)N[N+](=O)[O-] | 7.9µM | 13µM | 50µM | 11µM | n | 25µM | 7.6µM | u | 6.8µM
c1nc[nH]n1 | n | n | x | x | x | x | x | x | x
